# Measurements: PubChem BioAssay
# Calls of active or inactive are those of the source.
# Tests used:
# [1] = small molecules captured by biotinylated probe aFSTL3 – biochemical, small-molecule microarray, fluorescence 635/667, stem cell growth factor project, primary screen (AID 1064); details: higher = more signal;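 note: measures binding of the biotinylated anti-FSTL3 antibody to printed compounds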
# [2] = binders from COS7 lysate, DM2A8 probe, primary screen, torsin A project, cell lysate, small-molecule microarray, fluorescence 635/667 (AID 1065); details: higher = more signal, COS7 lysate expressing mutant human TOR1A
# [3] = small molecules captured by biotinylated probe aFGF2 – biochemical, small-molecule microarray, fluorescence 635/667, stem cell growth factor project, primary screen (AID 1067); details: higher = more signal;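 note: measures binding of biotinylated aFGF2 protein to printed compounds on slides; z-score merges feature fluorescence and signal-to-noise across triplicate slides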
# [4] = small molecules captured by biotinylated probe aFGF10 – biochemical, small-molecule microarray, fluorescence 635/667, stem cell growth factor project, primary screen (AID 1071); details: higher = more signal;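 note: score merges 667 nm spot intensity and signal to noise from triplicate slides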
# [5] = biological target: Neurogenic locus notch homolog protein 2 (Homo sapiens) (UniProt Q04721); assay: small molecules binding Notch2 protein – biochemical, small-molecule microarray, 635 nm fluorescence, stem cell growth factors, primary screen (AID 1073); details: higher = more signal
# [6] = biological target: Pro-neuregulin-1, membrane-bound isoform (Homo sapiens) (UniProt Q02297); assay: small molecules binding neuregulin-1 protein – biochemical, small-molecule microarray, fluorescence 635/667, psychiatric disease protein project, primary screen (AID 1075); details: NRG1 binding, 635 nm fluorescence, higher = more signal;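 note: score combines 667 nm spot fluorescence with signal to noise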
# [7] = test system: Neuregulin-1 EGF-like domain; assay: small molecules binding NRG1 EGF domain – biochemical, small-molecule microarray, 635 nm fluorescence, primary screen (AID 1081); details: higher = more signal;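 note: binding of the protein to compounds printed on small-molecule microarray slides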
# [8] = FRG1 expression reporter modulators in myotubes – cell-based, C2C12 myotubes, firefly/Renilla luciferase, luminescence, FRG1 inhibition for FSHD, primary screen (AID 1084); details: FRG1 promoter luciferase, higher = more signal, called active from +8 up or from −8 down
# [9] = small molecules captured by biotinylated probe aFST – biochemical, small-molecule microarray, fluorescence 635/667, stem cell growth factor project, primary screen (AID 1086); details: higher = more signal;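 note: score merges 667 nm fluorescence with signal-to-noise of each printed compound spot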
# [10] = binders of probe aHhip on microarray, primary screen, stem cell growth factor project, biochemical, small-molecule microarray, fluorescence 635/667 (AID 1087); details: higher = more signal;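 note: score merges spot fluorescence at 667nm with spot signal to noise ratio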
# [11] = test system: PRMT1 (protein arginine N-methyltransferase 1); assay: small molecules binding arginine methyltransferase PRMT1 – biochemical, small-molecule microarray, 635 nm fluorescence, primary screen (AID 1088); details: higher = more signal;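 note: binding of Prmt1 protein to compounds spotted on small-molecule microarray slides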
# [12] = growth effects on S. cerevisiae YJM789 – YJM789 clinical isolate, OD600, 24 h, basal, primary screen (AID 1089); details: higher = more signal, called active from +8 up or from −8 down;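 note: growth of clinical yeast isolate S. cerevisiae YJM 789 seeded 1000 cells per well; test concentration not given here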
# [13] = S. pombe growth modifiers, basal conditions – strain 972, OD600, 24 h, no modulator, primary screen (AID 1090);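 note: basal condition with compound alone and no growth modifier present; test concentration not given here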; details: S. pombe 972 growth, higher = more signal, called active from +8 up or from −8 down
# [14] = budding yeast growth modifiers under rapamycin – strain BY4716, OD600, 96 h, primary screen (AID 1091); note: test concentration not given here; details: S. cerevisiae BY4716 + rapamycin, higher = more signal, called active from +8 up or from −8 down
# [15] = biological target: Torsin-1A-interacting protein 2 (Homo sapiens) (UniProt Q8NFQ8); assay: small molecules binding lysate-expressed LULL1 – cell lysate, human LULL1 lysate, 635/667 nm fluorescence, primary screen (AID 1092); details: small-molecule microarray, hLULL1 lysate binding, 635 nm fluorescence; higher = more signal;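 note: probe is lysate of COS7 cells overexpressing human LULL1; score merges per-feature 667 nm fluorescence with signal-to-noise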
# [16] = optical density change of DRC41 E. coli – strain DRC41, OD650, 24 h, E. coli filamentation project, primary screen (AID 1093);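 note: MC1000 strain lacking acrAB efflux and sulA so SOS filamentation is blocked; test concentration not given here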; details: E. coli DRC41 growth, higher = more signal, called active from +8 up or from −8 down
# [17] = probe aLefty2 binding to arrayed compounds – biochemical, biotinylated probe, 635/667 nm fluorescence, primary screen (AID 1094); details: small-molecule microarray, higher = more signal;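 note: score merges spot fluorescence near 667 nm with spot signal-to-noise ratio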
# [18] = test system: Noggin (protein binding on small-molecule microarray); assay: small molecules binding Noggin protein – biochemical, 635/667 nm fluorescence, primary screen (AID 1095); details: 635 nm fluorescence, higher = more signal;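 note: score merges 667 nm feature fluorescence with signal to noise over triplicate slides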
# [19] = biological target: Neurogenic locus notch homolog protein 3 (Homo sapiens) (UniProt Q9UM47); assay: small molecules binding NOTCH3 protein – biochemical, 635/667 nm fluorescence, primary screen (AID 1096); details: small-molecule microarray, 635 nm fluorescence, higher = more signal
# [20] = probe aEGFR binding to arrayed compounds – biochemical, biotinylated probe, 635/667 nm fluorescence, primary screen (AID 1097); details: small-molecule microarray, higher = more signal;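 note: probe is a biotinylated anti-EGFR antibody binding compounds printed on slides; score combines fluorescence near 667 nm and signal to noise of each spot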
# Sequence of Neurogenic locus notch homolog protein 2 (Homo sapiens) (Q04721 whole entry, looked up, canonical isoform): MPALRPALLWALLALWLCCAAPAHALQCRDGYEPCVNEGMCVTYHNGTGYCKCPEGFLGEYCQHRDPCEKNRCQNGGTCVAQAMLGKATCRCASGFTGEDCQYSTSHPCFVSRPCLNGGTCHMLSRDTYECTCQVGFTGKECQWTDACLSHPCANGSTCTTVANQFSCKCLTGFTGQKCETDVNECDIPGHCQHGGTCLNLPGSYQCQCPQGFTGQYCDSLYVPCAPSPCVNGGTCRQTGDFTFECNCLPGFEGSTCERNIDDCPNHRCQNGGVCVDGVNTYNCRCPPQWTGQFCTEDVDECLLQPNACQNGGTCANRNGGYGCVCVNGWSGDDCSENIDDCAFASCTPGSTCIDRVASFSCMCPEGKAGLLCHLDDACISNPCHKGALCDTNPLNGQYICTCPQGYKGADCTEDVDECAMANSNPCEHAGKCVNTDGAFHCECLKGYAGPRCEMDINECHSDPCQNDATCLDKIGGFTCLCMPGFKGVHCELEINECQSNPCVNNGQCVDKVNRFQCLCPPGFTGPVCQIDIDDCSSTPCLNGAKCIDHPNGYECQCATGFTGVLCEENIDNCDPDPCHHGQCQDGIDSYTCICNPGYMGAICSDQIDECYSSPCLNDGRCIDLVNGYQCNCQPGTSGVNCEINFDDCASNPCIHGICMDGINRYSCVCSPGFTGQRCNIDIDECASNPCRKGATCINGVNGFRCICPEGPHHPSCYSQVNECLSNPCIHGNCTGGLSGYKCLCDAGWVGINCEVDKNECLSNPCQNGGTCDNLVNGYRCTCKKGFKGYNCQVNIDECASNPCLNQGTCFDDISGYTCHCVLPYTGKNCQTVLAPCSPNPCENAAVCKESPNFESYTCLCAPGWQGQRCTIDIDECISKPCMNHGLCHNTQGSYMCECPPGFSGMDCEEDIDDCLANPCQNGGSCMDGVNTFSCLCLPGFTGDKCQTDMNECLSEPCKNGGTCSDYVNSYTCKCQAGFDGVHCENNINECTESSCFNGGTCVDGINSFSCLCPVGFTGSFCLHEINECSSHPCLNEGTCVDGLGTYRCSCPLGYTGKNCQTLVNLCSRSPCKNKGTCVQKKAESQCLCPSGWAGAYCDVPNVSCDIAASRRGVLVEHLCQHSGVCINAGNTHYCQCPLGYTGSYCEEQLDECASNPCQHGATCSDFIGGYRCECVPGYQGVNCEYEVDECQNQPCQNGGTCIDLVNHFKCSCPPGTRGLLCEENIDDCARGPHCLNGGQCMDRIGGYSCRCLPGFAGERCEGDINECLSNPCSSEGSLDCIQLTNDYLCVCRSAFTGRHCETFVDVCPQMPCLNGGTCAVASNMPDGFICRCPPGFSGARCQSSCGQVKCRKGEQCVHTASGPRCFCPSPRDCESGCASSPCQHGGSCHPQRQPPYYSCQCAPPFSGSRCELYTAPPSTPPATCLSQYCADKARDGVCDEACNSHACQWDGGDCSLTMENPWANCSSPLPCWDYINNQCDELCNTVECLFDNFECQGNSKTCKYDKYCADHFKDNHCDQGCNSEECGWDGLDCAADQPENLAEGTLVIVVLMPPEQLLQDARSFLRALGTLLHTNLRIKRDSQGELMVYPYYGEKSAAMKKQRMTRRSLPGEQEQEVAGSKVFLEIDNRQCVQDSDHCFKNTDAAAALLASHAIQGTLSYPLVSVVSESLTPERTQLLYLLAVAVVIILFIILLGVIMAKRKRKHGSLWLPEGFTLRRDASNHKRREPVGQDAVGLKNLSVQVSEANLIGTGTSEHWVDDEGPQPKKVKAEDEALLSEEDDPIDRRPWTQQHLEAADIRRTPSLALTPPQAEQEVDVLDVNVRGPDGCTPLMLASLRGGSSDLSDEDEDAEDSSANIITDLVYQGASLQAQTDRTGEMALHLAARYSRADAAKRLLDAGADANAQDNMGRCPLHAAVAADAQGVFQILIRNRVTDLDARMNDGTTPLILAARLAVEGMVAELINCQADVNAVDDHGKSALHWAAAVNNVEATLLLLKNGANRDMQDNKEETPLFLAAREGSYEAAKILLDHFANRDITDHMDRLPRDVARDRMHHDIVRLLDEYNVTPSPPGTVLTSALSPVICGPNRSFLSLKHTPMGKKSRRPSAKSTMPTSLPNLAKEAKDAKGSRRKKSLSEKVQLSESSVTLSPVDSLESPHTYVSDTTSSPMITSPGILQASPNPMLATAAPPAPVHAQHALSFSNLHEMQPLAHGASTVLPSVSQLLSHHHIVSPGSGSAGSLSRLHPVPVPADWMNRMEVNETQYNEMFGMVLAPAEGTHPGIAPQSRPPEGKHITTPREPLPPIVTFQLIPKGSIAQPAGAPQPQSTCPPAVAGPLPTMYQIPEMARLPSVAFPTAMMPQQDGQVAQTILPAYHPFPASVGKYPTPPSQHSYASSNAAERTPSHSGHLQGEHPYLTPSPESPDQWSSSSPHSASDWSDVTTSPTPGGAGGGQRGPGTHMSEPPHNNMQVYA
# Sequence of Pro-neuregulin-1, membrane-bound isoform (Homo sapiens) (Q02297 whole entry, looked up, the tested form may be a part, canonical isoform): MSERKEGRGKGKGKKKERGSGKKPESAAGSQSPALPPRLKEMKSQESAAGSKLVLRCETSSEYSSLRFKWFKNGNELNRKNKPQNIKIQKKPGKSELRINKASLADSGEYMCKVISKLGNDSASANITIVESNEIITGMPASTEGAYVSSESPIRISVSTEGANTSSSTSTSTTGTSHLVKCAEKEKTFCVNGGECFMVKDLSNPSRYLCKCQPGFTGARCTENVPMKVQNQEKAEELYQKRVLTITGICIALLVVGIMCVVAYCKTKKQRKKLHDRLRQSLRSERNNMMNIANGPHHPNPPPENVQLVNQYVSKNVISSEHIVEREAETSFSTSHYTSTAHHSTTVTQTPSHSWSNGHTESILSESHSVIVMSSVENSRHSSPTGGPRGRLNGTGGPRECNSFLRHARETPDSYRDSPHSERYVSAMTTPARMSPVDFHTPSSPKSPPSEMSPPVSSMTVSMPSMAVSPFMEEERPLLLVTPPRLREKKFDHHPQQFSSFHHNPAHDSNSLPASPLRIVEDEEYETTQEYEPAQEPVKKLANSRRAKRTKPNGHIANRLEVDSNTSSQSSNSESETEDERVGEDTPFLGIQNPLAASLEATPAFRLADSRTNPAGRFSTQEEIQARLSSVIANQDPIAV
# Sequence of Torsin-1A-interacting protein 2 (Homo sapiens) (Q8NFQ8 whole entry, looked up): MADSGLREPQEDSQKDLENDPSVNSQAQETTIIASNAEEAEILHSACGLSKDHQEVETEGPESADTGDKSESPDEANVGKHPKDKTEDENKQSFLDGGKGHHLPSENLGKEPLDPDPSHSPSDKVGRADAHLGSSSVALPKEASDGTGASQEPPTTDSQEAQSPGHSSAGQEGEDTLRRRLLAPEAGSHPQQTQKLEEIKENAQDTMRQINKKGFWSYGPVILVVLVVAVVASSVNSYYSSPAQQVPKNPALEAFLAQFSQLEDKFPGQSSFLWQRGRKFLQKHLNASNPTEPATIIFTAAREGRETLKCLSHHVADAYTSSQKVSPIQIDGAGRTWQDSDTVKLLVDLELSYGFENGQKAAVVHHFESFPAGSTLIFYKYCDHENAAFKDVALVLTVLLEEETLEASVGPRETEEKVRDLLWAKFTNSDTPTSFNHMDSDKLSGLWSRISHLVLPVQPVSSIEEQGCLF
SMILES,composite z-score [1],composite z-score [2],composite z-score [3],composite z-score [4],composite z-score [5],composite z-score [6],composite z-score [7],z-score [8],composite z-score [9],composite z-score [10],composite z-score [11],z-score [12],z-score [13],z-score [14],composite z-score [15],z-score [16],composite z-score [17],composite z-score [18],composite z-score [19],composite z-score [20]
C=C(COC)/C(=C/C[C@H](OC(=O)c1ccncc1)c1cccc(OCCO)c1)c1cnc2ccccc2c1,-0.125,0.544,-0.103,0.427,1.41,1.3,1.28,2.63 (inactive),0.841,-0.134,1.54,-2.15 (inactive),-0.677 (inactive),0.0694 (inactive),1.75,-0.0055 (inactive),0.0333,1.53,1.03,-0.0025
O=C1NC(=O)C2C1C=CC(C(O)c1cccc(O)c1)N2Nc1ccc(Cl)cc1Cl (stereo not given),0.312,0.0528,-0.161,0.0569,1.09,1.08,0.275,0.203 (inactive),0.259,-0.272,-1.24,-0.927 (inactive),0.765 (inactive),0.668 (inactive),0.991,-2.08 (inactive),0.0893,0.115,-0.207,0.012
CC(=O)NCCCC[C@@H]1NC(=O)[C@@H]2C[C@H](C(=O)NCCCCCC[N+](C)(C)C)[C@H](c3ccc(O)cc3)N2C1=O,0.101,0.437,-0.224,0.204,0.472,0.148,1.23,3.02 (inactive),-0.0677,0.0881,0.914,0.124 (inactive),-0.16 (inactive),0.216 (inactive),1.43,-0.453 (inactive),0.104,0.761,0.157,-0.476
CN1C=C(C(=O)OCCS(C)(=O)=O)C(C(=O)OCCS(C)(=O)=O)=CC(CCCO)=CC1c1ccc(CN2CCCC2)cc1 (stereo not given),0.316,0.156,0.0126,1.11,1.25,2.02,1.35,0.226 (inactive),1.65,0.0053,1.48,0.897 (inactive),-6.78 (inactive),-0.781 (inactive),3.06,0.0324 (inactive),0.383,0.845,0.984,0.273
CCCC[C@@H]1C[C@H]1[C@@H](NC(=O)c1ccc(C(F)(F)F)cc1)c1ccc(C(=O)OC)cc1,1.54,2.4,0.589,0.769,0.587,0.311,0.0521,-2.69 (inactive),0.568,2.46,0.715,0.119 (inactive),-3.29 (inactive),-0.898 (inactive),0.888,0.255 (inactive),0.293,0.747,0.812,0.695
COCCOC(=O)N1C(=O)[C@@]2(c3cc(C#CCCO)ccc31)[C@H](c1ccccc1OCCO)N1[C@H](c3ccccc3)[C@H](c3ccccc3)OC(=O)[C@H]1[C@@H]2C(=O)N1CCc2cc(OC)c(OC)cc2C1,0.071,0.827,0.022,1.04,1.04,1.21,1.17,-1.4 (inactive),0.505,0.0373,1.54,1.88 (inactive),0.763 (inactive),3 (inactive),2.93,1.26 (inactive),-0.0616,1.26,1.12,0.0384
O=C1C2C=CC(C(O)C(c3ccccc3)c3ccccc3)N(Nc3ccccc3)C2C(=O)N1c1ccccc1 (stereo not given),0.35,0.0239,0.128,0.244,1.63,1.66,1.17,-0.996 (inactive),1.01,-0.318,1.55,0.838 (inactive),0.0855 (inactive),0.281 (inactive),3.23,-1.15 (inactive),0.0731,0.351,1.03,0.056
CC(C)C(=C=CC[C@@H](O)c1cccc(OCCO)c1)CCO,-0.226,0.17,-0.085,0.742,0.271,-0.163,0.364,-0.202 (inactive),0.321,0.0505,-0.102,0.493 (inactive),-0.0344 (inactive),-0.0595 (inactive),1.07,0.739 (inactive),-0.0003,0.305,0.454,0.0241
CC(C)CNC(=O)[C@@H]1c2ccccc2C(=O)N(Cc2ccccc2)[C@H]1c1ccc(CO)cc1,1.12,0.886,0.0173,-0.0403,-1.04,0.935,0.76,-0.504 (inactive),-0.469,-0.118,0.586,-0.416 (inactive),0.138 (inactive),-0.895 (inactive),3.22,-0.73 (inactive),-0.188,-0.731,-0.677,-0.189
C=CCC(OC(C)=O)[C@@H]1[C@@H](N(Cc2cccc3ccccc23)C(=O)c2ccc(C)cc2)c2cc(OCCCO)ccc2N1C(=O)c1ccc2ccccc2n1 (stereo not given in full),-0.0635,0.552,0.01,0.238,-0.327,-0.157,0.0751,-1.44 (inactive),0.223,0.386,0.56,-2.04 (inactive),0.378 (inactive),-0.6 (inactive),0.563,1.21 (inactive),0.0748,0.708,0.209,-0.0437
